# Assay results as given in ChEMBL document CHEMBL1961873, “Compounds: GSK PKIS; Assays: Nanosyn kinase panel” (2012).
# Tests used:
# [1] = molecular target: Sphingosine kinase 1 (Homo sapiens) (UniProt Q9NYA1); conditions: at 1 µM;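 also: mean SPHK1 inhibition value reported from the GSK PKIS kinase panel screen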
# [2] = molecular target: T1, Sphingosine kinase 2 (Homo sapiens) (UniProt Q9NRA0); conditions: at 0.1 µM
# T1 sequence (whole entry): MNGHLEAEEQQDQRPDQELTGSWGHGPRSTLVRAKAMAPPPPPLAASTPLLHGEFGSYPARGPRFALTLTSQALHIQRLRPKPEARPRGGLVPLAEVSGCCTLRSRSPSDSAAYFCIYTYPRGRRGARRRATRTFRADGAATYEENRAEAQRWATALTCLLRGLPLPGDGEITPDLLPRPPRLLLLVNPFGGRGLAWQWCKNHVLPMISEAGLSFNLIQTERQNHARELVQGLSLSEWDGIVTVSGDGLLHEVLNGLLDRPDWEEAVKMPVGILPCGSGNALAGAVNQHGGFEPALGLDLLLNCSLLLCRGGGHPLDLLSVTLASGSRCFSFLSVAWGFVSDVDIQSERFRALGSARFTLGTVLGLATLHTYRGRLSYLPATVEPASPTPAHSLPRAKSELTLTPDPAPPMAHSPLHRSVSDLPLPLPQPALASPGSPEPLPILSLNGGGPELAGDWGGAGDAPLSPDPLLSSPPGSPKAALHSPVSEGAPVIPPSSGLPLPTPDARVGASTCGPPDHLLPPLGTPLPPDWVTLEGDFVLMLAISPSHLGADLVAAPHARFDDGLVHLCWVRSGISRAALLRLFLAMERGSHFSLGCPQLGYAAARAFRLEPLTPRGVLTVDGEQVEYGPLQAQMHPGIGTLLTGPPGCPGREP
# [3] = molecular target: T1, Sphingosine kinase 2 (Homo sapiens); conditions: at 1 µM
# [4] = molecular target: Casein kinase II subunit alpha (Homo sapiens) (UniProt P68400); conditions: at 0.1 µM
# Casein kinase II subunit alpha (Homo sapiens), sequence (P68400 whole entry, looked up): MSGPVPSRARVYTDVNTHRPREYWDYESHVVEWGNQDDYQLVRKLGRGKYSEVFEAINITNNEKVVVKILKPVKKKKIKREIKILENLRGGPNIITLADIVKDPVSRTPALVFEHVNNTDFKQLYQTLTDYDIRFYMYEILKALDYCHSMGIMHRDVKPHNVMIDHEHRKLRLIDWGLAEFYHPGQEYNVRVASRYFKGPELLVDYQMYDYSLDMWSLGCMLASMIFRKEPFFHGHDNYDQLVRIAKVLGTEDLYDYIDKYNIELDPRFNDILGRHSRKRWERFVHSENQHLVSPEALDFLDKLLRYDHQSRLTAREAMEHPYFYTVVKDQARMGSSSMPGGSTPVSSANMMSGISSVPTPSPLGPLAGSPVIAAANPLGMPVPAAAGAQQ
# [5] = molecular target: Casein kinase II subunit alpha (Homo sapiens) (UniProt P68400); conditions: at 1 µM
# [6] = molecular target: T2, Inhibitor of nuclear factor kappa-B kinase subunit alpha (Homo sapiens) (UniProt O15111); conditions: at 0.1 µM
# T2 sequence (whole entry): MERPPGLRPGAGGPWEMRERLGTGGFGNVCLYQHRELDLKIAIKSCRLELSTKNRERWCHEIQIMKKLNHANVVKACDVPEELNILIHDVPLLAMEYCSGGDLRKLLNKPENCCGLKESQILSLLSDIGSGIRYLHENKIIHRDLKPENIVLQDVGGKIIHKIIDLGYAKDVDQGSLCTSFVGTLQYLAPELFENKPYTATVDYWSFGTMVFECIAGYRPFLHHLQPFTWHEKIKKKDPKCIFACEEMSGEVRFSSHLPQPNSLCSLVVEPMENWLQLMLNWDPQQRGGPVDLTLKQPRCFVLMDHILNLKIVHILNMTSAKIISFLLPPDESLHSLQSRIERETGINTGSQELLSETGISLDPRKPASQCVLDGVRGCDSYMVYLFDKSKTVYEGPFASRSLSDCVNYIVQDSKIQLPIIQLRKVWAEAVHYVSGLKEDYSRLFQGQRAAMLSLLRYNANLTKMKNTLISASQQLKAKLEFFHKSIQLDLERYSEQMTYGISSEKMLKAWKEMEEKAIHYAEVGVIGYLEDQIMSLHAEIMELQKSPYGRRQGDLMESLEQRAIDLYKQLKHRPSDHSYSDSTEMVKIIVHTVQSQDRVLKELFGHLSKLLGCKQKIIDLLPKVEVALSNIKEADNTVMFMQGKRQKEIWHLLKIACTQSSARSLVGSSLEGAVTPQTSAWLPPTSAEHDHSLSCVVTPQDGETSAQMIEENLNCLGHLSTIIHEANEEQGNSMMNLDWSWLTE
# [7] = molecular target: T2, Inhibitor of nuclear factor kappa-B kinase subunit alpha (Homo sapiens); conditions: at 1 µM
# [8] = molecular target: T3, Inhibitor of nuclear factor kappa-B kinase subunit beta (Homo sapiens) (UniProt O14920); conditions: at 0.1 µM
# T3 sequence (whole entry): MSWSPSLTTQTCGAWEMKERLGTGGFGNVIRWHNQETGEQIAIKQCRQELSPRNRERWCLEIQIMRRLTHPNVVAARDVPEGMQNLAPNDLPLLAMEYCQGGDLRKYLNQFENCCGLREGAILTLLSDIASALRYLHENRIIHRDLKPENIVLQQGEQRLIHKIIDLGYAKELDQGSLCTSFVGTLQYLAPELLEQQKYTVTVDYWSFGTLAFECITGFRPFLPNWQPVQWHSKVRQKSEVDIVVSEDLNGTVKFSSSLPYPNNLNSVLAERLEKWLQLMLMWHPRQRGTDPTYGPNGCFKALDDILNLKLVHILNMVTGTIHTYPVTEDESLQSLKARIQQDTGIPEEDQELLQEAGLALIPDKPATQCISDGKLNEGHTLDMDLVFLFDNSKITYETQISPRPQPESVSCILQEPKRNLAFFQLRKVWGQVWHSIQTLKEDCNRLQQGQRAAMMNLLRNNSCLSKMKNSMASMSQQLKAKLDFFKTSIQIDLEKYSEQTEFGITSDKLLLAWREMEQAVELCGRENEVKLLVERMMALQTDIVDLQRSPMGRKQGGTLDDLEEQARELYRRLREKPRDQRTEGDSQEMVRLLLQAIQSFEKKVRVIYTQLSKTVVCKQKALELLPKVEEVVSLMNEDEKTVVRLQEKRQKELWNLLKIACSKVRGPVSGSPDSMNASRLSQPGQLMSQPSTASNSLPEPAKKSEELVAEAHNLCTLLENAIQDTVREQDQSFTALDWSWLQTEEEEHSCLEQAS
# [9] = molecular target: T3, Inhibitor of nuclear factor kappa-B kinase subunit beta (Homo sapiens); conditions: at 1 µM
# [10] = molecular target: T4, Inhibitor of nuclear factor kappa-B kinase subunit epsilon (Homo sapiens) (UniProt Q14164); conditions: at 0.1 µM;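 also: mean inhibition of IKKε reported, from the GSK PKIS dataset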
# T4 sequence (whole entry): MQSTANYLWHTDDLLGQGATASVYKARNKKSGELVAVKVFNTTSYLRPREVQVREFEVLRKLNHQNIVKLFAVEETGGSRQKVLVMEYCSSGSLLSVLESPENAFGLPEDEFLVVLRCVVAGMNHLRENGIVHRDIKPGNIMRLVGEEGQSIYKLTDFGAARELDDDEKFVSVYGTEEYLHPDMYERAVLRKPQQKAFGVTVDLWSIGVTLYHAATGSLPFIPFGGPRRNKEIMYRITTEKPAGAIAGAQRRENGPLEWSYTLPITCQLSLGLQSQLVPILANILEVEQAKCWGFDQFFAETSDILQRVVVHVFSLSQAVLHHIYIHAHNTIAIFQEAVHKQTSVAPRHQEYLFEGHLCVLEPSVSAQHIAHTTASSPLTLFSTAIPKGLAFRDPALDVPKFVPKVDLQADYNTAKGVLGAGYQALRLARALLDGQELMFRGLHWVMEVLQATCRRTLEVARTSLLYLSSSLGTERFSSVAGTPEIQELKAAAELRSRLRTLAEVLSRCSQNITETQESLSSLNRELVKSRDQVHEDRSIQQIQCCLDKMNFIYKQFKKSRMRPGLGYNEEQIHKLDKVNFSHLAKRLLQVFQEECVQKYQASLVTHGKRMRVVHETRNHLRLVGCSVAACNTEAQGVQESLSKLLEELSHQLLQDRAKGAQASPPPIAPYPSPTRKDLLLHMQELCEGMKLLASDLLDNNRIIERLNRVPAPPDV
# Sphingosine kinase 1 (Homo sapiens), sequence (Q9NYA1 whole entry): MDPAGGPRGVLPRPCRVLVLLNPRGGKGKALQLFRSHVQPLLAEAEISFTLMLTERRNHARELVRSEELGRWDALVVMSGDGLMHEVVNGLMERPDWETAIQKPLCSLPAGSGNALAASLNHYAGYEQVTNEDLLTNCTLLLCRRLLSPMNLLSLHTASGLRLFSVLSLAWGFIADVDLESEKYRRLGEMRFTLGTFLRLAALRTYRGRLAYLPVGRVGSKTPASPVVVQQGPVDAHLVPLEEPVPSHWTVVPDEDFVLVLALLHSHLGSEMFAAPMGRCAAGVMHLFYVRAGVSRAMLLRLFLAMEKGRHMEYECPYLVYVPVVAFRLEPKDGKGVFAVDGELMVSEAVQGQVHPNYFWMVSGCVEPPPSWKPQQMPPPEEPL
smiles,measurement,setting,value
CCN1CCC(CC(=O)Nc2n[nH]c3nc(-c4cccs4)c(Br)cc23)CC1,inhibition,[1],1.53%
same,inhibition,[2],-0.06%
same,inhibition,[3],-0.11%
same,inhibition,[4],1.1%
same,inhibition,[5],4.38%
same,inhibition,[6],4.35%
same,inhibition,[7],5.49%
same,inhibition,[8],-1.36%
same,inhibition,[9],-2.71%
same,inhibition,[10],-5.79%
